STK33 kin inh: STK33 kinase inhibitors, primary screen, biochemical, luminescence, ADP-Glo, MBP substrate | Serine/threonine-protein kinase 33 (Homo sapiens), Q9BYT3 | inhibition, % at 12.5 µM | 0.44% of 27,000 active | AID 2322, 2010; in the data active = inhibition above about 20%; inconclusive = no clear call, values can overlap the other calls
ID4 binder: binders of human ID4 protein, primary screen, biochemical, small molecule microarray, single point | calls only | 1.2% of 31,000 active | DNA-binding protein inhibitor ID-4 (Homo sapiens), P47928 | AID 624137, 2012 | Flag-ID4 binding, fluorescence F/B; call rule not given here;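 also: a binder raises fluorescence above local background on the spot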
Target sequence (P47928 whole entry, looked up): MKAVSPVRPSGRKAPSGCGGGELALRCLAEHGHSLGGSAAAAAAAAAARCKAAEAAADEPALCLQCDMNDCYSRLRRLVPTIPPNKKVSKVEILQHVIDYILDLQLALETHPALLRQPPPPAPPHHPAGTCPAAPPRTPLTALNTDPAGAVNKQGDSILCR
p53 PUMA act: mutant p53 pathway re-activators, primary screen, cell-based, SW480, luciferase, single point, HTS; SW480 PUMA-promoter luciferase, p53 mutant reactivation; activation, % at 9.98 µM; 1.5% of 28,000 active; AID 624151, 2012; in the data active = activation above about 52%; inconclusive = no clear call, values can overlap the other calls
* marks the source's active call; other numbers are inactive results. Compounds with a hit are over-represented: about 2.1% of the library has one in this group of screens.

Screening COc1ccc(S(=O)(=O)N(C)C[C@H]2Oc3ccc(NC(=O)CCCN(C)C)cc3C(=O)N([C@H](C)CO)C[C@@H]2C)cc1 returned ID4 binder active and p53 PUMA act -12.
Screening O=C(CSc1nnc(-c2cccnc2)n1-c1ccccc1)N1CCN(c2ccc(F)cc2)CC1 returned STK33 kin inh 0, ID4 binder active and p53 PUMA act -3.
Screening Cc1sc2nc(SCC(=O)N3CCC(c4noc5ccc(F)cc45)CC3)n(-c3ccccc3)c(=O)c2c1C returned STK33 kin inh 3, ID4 binder inactive and p53 PUMA act -5.
`CC1CCc2c(sc3ncnc(SCC(=O)NC4CCCCC4)c23)C1` (stereo not drawn) gave STK33 kin inh 1, ID4 binder inactive and p53 PUMA act -7.
`C[C@H](CO)N1C[C@H](C)[C@H](CN(C)C(=O)Nc2ccc3c(c2)OCO3)Oc2c(NC(=O)Nc3ccc4c(c3)OCO4)cccc2C1=O` gave p53 PUMA act -2.
For CC(=O)NCCNC(=O)c1cc2ccccc2oc1=O the results were STK33 kin inh 3, ID4 binder inactive and p53 PUMA act -2.
Screening O=C(O)CCNC(=O)c1ccccc1 returned STK33 kin inh 1 and ID4 binder inactive.
Cc1cc(C)nc(Nc2n[nH]c(-c3cccnc3)n2)n1 was read as STK33 kin inh 1, ID4 binder inactive and p53 PUMA act 74*.
Screening O=C(COc1ccc(Br)cc1)Nc1ccc2oc(-c3ccc(F)cc3)nc2c1 returned STK33 kin inh 2, ID4 binder inactive and p53 PUMA act 69*.
`CCOC(=O)c1c[nH]c(=S)[nH]c1=O` gave STK33 kin inh -2.
Screening Cc1cc(Br)c(NC(=O)CSc2ncn(-c3ccccc3)n2)cc1C returned STK33 kin inh -1, ID4 binder inactive and p53 PUMA act -3.
CN(C)CCCCNC(=O)[C@@H]1C[C@@H]2C(=O)NCC(=O)N2[C@@H]1c1ccc(O)cc1 was read as STK33 kin inh -3 and ID4 binder inactive.
Screening O=C(NCCCN1CCOCC1)c1cnn2c(C(F)(F)F)cc(-c3ccccc3)nc12 returned STK33 kin inh -2, ID4 binder inactive and p53 PUMA act 4.
For Cc1nn(C)c(C)c1CN1CCN(C(=S)Nc2ccc(S(N)(=O)=O)cc2)CC1 the results were STK33 kin inh -1, ID4 binder inactive and p53 PUMA act -11.
For C/C=C/c1ccc2c(c1)O[C@H](CN(C)S(=O)(=O)c1ccccc1OC)[C@H](C)CN([C@@H](C)CO)S2(=O)=O the results were ID4 binder active and p53 PUMA act -9.
For Cc1cccc(OCC(=O)Nc2cccc(-c3nc4cc(C)ccc4o3)c2)c1 the results were STK33 kin inh -3, ID4 binder inactive and p53 PUMA act 86*.
`Cn1c(NCc2ccco2)nc2c1c(=O)n(Cc1ccc(Cl)cc1)c(=O)n2C` gave STK33 kin inh 3, ID4 binder inactive and p53 PUMA act 3.
O=C(COc1ccc([N+](=O)[O-])cc1)Nc1cccc2cccnc12 was read as STK33 kin inh 4, ID4 binder inactive and p53 PUMA act 64*.
For COc1ccc(CNCCSc2nnnn2C)cc1 the results were STK33 kin inh 0, ID4 binder inactive and p53 PUMA act 1.
For O=C(COc1ccccc1)NC(=S)Nc1cccc(NC(=O)c2ccccc2Cl)c1 the results were STK33 kin inh 4, ID4 binder inactive and p53 PUMA act -12.
COc1ccc2cc1Oc1ccc(cc1)C[C@H]1c3cc(c(OC)cc3CCN1C)Oc1c(OC)c(OC)cc3c1[C@H](C2)N(C)CC3 was read as STK33 kin inh -2.
Screening CCC(CC)C(=O)N1c2ccccc2CCc2ccccc21 returned ID4 binder inactive and p53 PUMA act -4.
`Cc1nc2ccccc2n1CC(O)COc1ccc(C(=O)O)cc1` (stereo not drawn) gave STK33 kin inh 0, ID4 binder inactive and p53 PUMA act 4.
Cc1ccn2cc(-c3cccc(NS(=O)(=O)c4cc([N+](=O)[O-])ccc4C)c3)nc2c1 was read as STK33 kin inh 0, ID4 binder inactive and p53 PUMA act 111*.
`C[C@H]1CN([C@@H](C)CO)C(=O)Cc2cc(NC(=O)Cn3cnnn3)ccc2O[C@@H]1CN(C)C(=O)Nc1ccccc1` gave STK33 kin inh 1, ID4 binder inactive and p53 PUMA act 6.
COC(=O)c1ccccc1NC(=O)C1CCCN(S(=O)(=O)c2ccc(Br)cc2)C1 (stereo not drawn) was read as STK33 kin inh 0, ID4 binder inactive and p53 PUMA act 14.
CO/N=[N+](\[O-])N1CCCC(C(N)=O)C1 (stereo not drawn) was read as ID4 binder inactive.
CN(CC(=O)Nc1ccc(F)c(Cl)c1)S(=O)(=O)c1ccc(F)cc1 was read as STK33 kin inh 2, ID4 binder inactive and p53 PUMA act 12.
For Cc1ccc([N+](=O)[O-])cc1S(=O)(=O)NCc1cccnc1 the results were STK33 kin inh 3, ID4 binder inactive and p53 PUMA act -7.
`NCCCCCCNC(=O)[C@@H]1C[C@@H]2C(=O)NCC(=O)N2[C@@H]1c1cccc(OCCO)c1` gave STK33 kin inh -3 and ID4 binder active.
COc1ccc2cc(C(=O)NCc3ccco3)c(=O)oc2c1 was read as STK33 kin inh -1, ID4 binder inactive and p53 PUMA act 74*.
Screening Cc1cc([N+](=O)[O-])ccc1NC(=O)CSc1nnc(-c2ccccc2)o1 returned STK33 kin inh 4, ID4 binder inactive and p53 PUMA act 67*.
COCCNC(=O)c1ccccc1NC(=O)Nc1ccc(Cl)cc1 was read as STK33 kin inh -4, ID4 binder inactive and p53 PUMA act 61*.
Screening CCCC[C@H]1OB(O)C[C@H]2C1=C(COc1ccccc1)Cn1c(=O)n(-c3ccccc3)c(=O)n12 returned ID4 binder active.
Screening COc1cc2occ(-c3ccc(O)cc3)c(=O)c2c(OC)c1O returned STK33 kin inh 1.
Screening Cc1ccc(S(=O)(=O)N2C(=O)CCC2C(=O)Nc2ccc(Cl)c(Cl)c2)cc1 (stereo not drawn) returned STK33 kin inh 3, ID4 binder inactive and p53 PUMA act -4.
`COc1cc([N+](=O)[O-])ccc1NC(=O)c1ccccc1OCC(=O)NC(C)(C)C` gave STK33 kin inh -4, ID4 binder inactive and p53 PUMA act -8.
`CCn1c(SCC(=O)Nc2cccc(F)c2)nnc1-c1ccc(C)cc1` gave STK33 kin inh -3, ID4 binder inactive and p53 PUMA act -9.
`CSc1ccc(S(=O)(=O)N(CC(=O)O)c2ccc(C)cc2)cc1` gave STK33 kin inh 0, ID4 binder inactive and p53 PUMA act -13.
Screening COc1cc(SC)ccc1-c1nc2ccncc2[nH]1 returned STK33 kin inh 12, ID4 binder inactive and p53 PUMA act 59*.
O=C(CC(=O)c1ccccc1)c1ccccc1 was read as STK33 kin inh -2, ID4 binder inactive and p53 PUMA act 97*.
Screening Cc1noc(C)c1S(=O)(=O)N(C)C[C@H]1Oc2ccc(NC(=O)CCCN(C)C)cc2C(=O)N([C@H](C)CO)C[C@@H]1C returned ID4 binder active and p53 PUMA act 5.
`COc1cc(-c2nnc(SCC(=O)c3ccc(Cl)cc3)n2C)cc(OC)c1OC` gave STK33 kin inh -2, ID4 binder inactive and p53 PUMA act -2.
